HIF-2a block: HIF-2a reporter inhibitors, primary screen, luminescence, 786-0 RCC cells; AID 624352, 2012; actives 0.72% (n = 360,000); 786-0 RCC cells HIF-2a reporter, luciferase luminescence, overnight; inhibition, % at 18.8 µM;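 active means inhibition of the luminescence signal of 40% or more relative to plate controls, in a single-dose primary screen at 18.75 µM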
TROY NFkB inh: inhibitors of TROY-driven NF-kB signaling, primary screen, Q293 LMP1-TROYcd cells, NF-kB luciferase, uHTS; Q293 LMP1-TROYcd NF-kB luciferase reporter, 4 h; inhibition, % at 10 µM; actives 0.98% (n = 360,000); AID 1347056, 2019;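 active means compounds whose plate-normalised and pattern-corrected inhibition of the luciferase reporter signal at the single screening dose is 50% or more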
TWEAK Fn14 block: inhibitors of TWEAK-Fn14 signaling, primary screen, luciferase reporter cells, uHTS | TWEAK-stimulated Fn14 reporter cells, luciferase luminescence, 8 h | inhibition, % at 10 µM | actives 2% (n = 360,000); in the data active means inhibition above about 50%
Peg3 promoter: Peg3 promoter-driven luciferase inhibitors, primary screen, cell-based, HeLa, luciferase luminescence. HeLa PEG-Prom luciferase reporter, overnight. inhibition, % at 20 µM. actives 1.7% (n = 360,000);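 active means inhibition of at least 50% at 20 µM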
KKLEB tox: cytotoxicity in KKLEB CF airway cells, primary screen, cytotoxicity control for CF NF-kB inhibitor project, cell-based, uHTS, fluorescence assay plates; KKLEB CF airway cells viability, ATPlite luminescence, overnight; hits give low values; cells stimulated with P. aeruginosa culture filtrate; activity change (cytotoxicity), % at 5 µM; actives 0.36% (n = 360,000);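 active means corrected activity change at or below -50% at 5 µM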
CF NFkB block: inhibitors of PAF-induced NF-kB signaling, primary screen, cell-based, GFP fluorescence, uHTS; KKLEB NF-kB-GFP reporter, GFP fluorescence overnight; inhibition, % at 5 µM; actives 0.86% (n = 360,000);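 active means at least 50% inhibition at 5 µM, scaled per plate between neutral and stimulator controls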;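 further: PAF is a Pseudomonas aeruginosa culture filtrate used as stimulus; plate controls were PAF-stimulated DMSO wells for no effect and unstimulated DMSO wells for full effect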
CF NFkB inh conf: inhibitors of PAF-induced NF-kB signaling, retest, confirmation, cell-based, GFP fluorescence, single concentration; inhibition, % at 5 µM; AID 602472, 2012; shares compounds with CF NFkB block; KKLEB CF airway cells, overnight; actives 64% (n = 1,300); in the data active means inhibition above about 40%;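 further: stimulus PAF is a Pseudomonas aeruginosa filtrate and not platelet activating factor; plate controls were DMSO wells with stimulus for no effect and unstimulated DMSO wells for full effect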
An asterisk follows results filed as active; . = no result given. Hits are enriched below; roughly 3.9% of the tested compounds scored in any of these assays.

SMILES | HIF-2a block | TROY NFkB inh | TWEAK Fn14 block | Peg3 promoter | KKLEB tox | CF NFkB block | CF NFkB inh conf
CCCOC(=O)c1ccc(O)cc1 | -29 | -19 | -11 | -46 | 17 | -12 | .
COc1ccc(-c2cn[nH]c2-c2ccc(O)cc2O)cc1 | 19 | 45 | 74* | 11 | 8 | 70* | 94*
CCN(CC)CCNC(=O)c1ccc(NC(=O)C2CCN(c3ncnc4sc(C)c(C)c34)CC2)cc1 | 28 | 25 | 4 | 80* | -18 | 55* | 56*
COC(=O)c1ccc(NC(=S)N2CCN(Cc3ccc(Cl)cc3)CC2)cc1 | 11 | 12 | 6 | 8 | -16 | -6 | .
CN(c1ccccc1)S(=O)(=O)c1cc(C(=O)OCC(=O)c2c(N)n(C)c(=O)n(C)c2=O)ccc1Cl | 9 | 32 | 1 | 15 | -16 | 12 | .
CCOC(=O)/C=c1/s/c(=C\c2c(OC)ccc3ccccc23)c(=O)n1CC(=O)NCC1CCCO1 (stereo unspecified) | 7 | 13 | 34 | 11 | -33 | 54* | 65*
CC(C)c1ccccc1NC(=O)COC(=O)c1c2c(nc3ccccc13)CCN(Cc1ccccc1)C2 | 12 | 10 | 24 | 57* | -17 | 75* | 73*
Clc1ccc(Cn2ncc3c(N4CCN(c5ccccc5)CC4)ncnc32)cc1 | -29 | 81* | 102* | 92* | -36 | 91* | 100*
C[C@H]1CN=C(N(C)C)N1CCc1cccc(F)c1 | 3 | -1 | 7 | -1 | 20 | -19 | .
CCN(Cc1ccncc1)C(=O)c1cc(COc2ccc(F)cc2F)on1 | -16 | 2 | -13 | -23 | 10 | -10 | .
CC(C)C[C@H]1CNC(=S)N1C[C@H]1CCCN1C[C@H](Cc1ccc(O)cc1)N1C[C@H](CC(C)C)N(CCc2ccccc2)C1=S | -18 | 11 | 25 | 8 | -16 | 56* | 22
CC1=C(C(=O)OCc2ccc3c(c2)OCO3)C(c2ccc(O)c([N+](=O)[O-])c2)NC(=O)N1 (stereo unspecified) | 20 | 44 | 71* | 3 | -8 | 69* | 76*
COc1cccc(N2CCN(c3c(C#N)c(C(F)(F)F)nn3C)CC2)c1 | 20 | 24 | 34 | -4 | -4 | 52* | 61*
O=C(Nc1nc2ccc(Cl)cc2s1)[C@@H]1CCCN1C(=O)c1cccs1 | -130 | 17 | 24 | -108 | -21 | 53* | 39
O=C(Nc1ccccc1)c1c(F)c(F)c(F)c(F)c1F | 9 | -4 | -6 | -21 | -8 | 6 | .
O=c1c(-c2ccccc2)c(O)c2cccc3c2n1CCC3 | 10 | 18 | -3 | -22 | -23 | 12 | .
CC(C)C[C@H](NC(=O)OC(C)(C)C)c1nnc(SCc2ccccc2)o1 | 16 | 12 | 10 | 15 | 16 | -4 | .
COc1ccc2c(c1)C(c1ccc(C)o1)=NNC(c1ccccc1)=N2 | -19 | -12 | -16 | -23 | 9 | 5 | .
CCN1CSC(=S)N(Cc2ccccc2)C1 | 25 | -2 | 5 | 16 | 5 | 9 | .
CCCn1c(=NC(=O)CS(=O)(=O)c2ccccc2)sc2cc(S(C)(=O)=O)ccc21 | 21 | -6 | -1 | 25 | -13 | -9 | .
Cc1ccc(S(=O)(=O)c2c(C(=O)c3ccccc3)cnc3cc4c(cc23)OCCO4)cc1 | 8 | -24 | 45 | 26 | -44 | 51* | -35
C[C@@]12C(=O)N(c3ccccc3)C(=O)N1[C@@H]1c3ccccc3OC[C@@H]1[C@H]2c1ccccc1 | 8 | 14 | 8 | 40 | 10 | -6 | .

Screening results from PubChem BioAssay.
